Screening results from PubChem.
VDR inh – vitamin D3 receptor (human) inhibition; AID 504847; VDR-SRC2-3 peptide fluorescence polarization, 2 h; Potency, µM, actives largely listed as inhibitors; P11473; 400,000 compounds, 0.93% hits
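After 23 nl compound addition and a short centrifugation, plates sat for 2 hours at ambient temperature; polarization of fluorescence then indicated loss of VDR binding to peptide SRC2-3.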
12-LOX inh – blocks human arachidonate 12S-lipoxygenase; P18054; AID 1671190; purified 12hLO, xylenol orange hydroperoxide absorbance; Potency, µM (titrated, usually from 108 µM), hits mostly inhibitors; 580,000 compounds, 1.1% hits
Target sequence (P18054 whole entry, looked up): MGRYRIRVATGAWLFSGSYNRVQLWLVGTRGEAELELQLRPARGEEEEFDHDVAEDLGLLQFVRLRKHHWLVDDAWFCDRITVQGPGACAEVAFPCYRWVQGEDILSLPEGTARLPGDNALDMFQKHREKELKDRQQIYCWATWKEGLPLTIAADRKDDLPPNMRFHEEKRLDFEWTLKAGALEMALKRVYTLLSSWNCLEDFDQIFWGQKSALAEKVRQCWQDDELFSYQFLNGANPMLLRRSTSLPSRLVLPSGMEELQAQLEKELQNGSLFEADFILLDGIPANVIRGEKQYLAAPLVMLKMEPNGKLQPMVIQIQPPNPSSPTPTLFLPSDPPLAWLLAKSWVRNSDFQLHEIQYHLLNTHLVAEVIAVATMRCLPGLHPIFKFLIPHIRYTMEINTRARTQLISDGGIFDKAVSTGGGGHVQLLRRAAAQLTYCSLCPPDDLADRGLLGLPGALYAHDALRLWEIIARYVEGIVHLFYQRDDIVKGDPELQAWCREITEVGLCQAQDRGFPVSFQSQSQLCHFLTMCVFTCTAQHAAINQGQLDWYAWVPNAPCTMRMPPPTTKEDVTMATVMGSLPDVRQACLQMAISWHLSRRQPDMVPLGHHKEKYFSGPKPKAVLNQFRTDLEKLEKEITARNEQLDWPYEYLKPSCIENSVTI
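Purified human 12hLO (150 nM final) in 25 mM Hepes, 0.01% Triton X-100, pH 7.0 was preincubated 15 min at room temperature with compound. Then 40 uM arachidonic acid was added, 30 min. Hydroperoxide was read by Fe-XO absorbance ratio 573/405 nm.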
Sfp inh – inhibitors of Bacillus subtilis Sfp phosphopantetheinyl transferase. Q9F4F7. Biochemical Sfp PPTase activity, qHTS. Potency, µM, usual class: inhibitors. 310,000 compounds, 3.5% hits;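 note: the enzyme is Sfp with the accession as filed and its product quenches rhodamine fluorescence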
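Reaction rates are the 30-min fluorescence difference (ex 525, em 598 nm) in wells containing 15 nM Sfp, 5 uM rhodamine-CoA and 12.5 uM BHQ-2-YbbR at pH 7.6 with 10 mM MgCl2.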
PLK1 PBD inh – inhibitors of human PLK1 polo-box domain binding. 360,000 compounds, 2.8% hits. AID 720504. Potency, µM, hits mostly inhibitors. Plk1 PBD binding of FITC phosphopeptide, fluorescence polarization. P53350; note: series mostly up to about 57 µM; nearly all actives have a fitted effect of over 65% in size
Large screens that a line does not name were inactive. Compounds with a hit are over-represented: about 4.2% of the library has one in this group of screens. Calls come from the whole dose curve; as a rule, active = well fitted curve in the direction sought with a large enough effect; inconclusive = small, poorly fitted or top-dose-only effect, or another doubt; inactive = no such curve, though single readings can be large; an effect the other way counts as inactive or inconclusive.

COc1ccc(OC)c(NC(=O)C2(C)CCN2C(=O)C(C)(C)c2ccccc2)c1 (stereo not given)	none (no result: VDR inh, Sfp inh)
C/C(=C/c1oc2ccc(O)cc2c1[N+](=O)[O-])N(C)C	Sfp inh 70.8µM
O=C(O)Cn1c2ccccc2c2n[nH]c(=S)nc21	Sfp inh 45µM, PLK1 PBD inh 27µM
Cc1nc(-c2ccc(NC(=O)/C=C\C(=O)O)cc2)cs1	12-LOX inh inconclusive, PLK1 PBD inh 21µM
CC(=O)Nc1ccc(/C(C)=N/Nc2nc(N3CCOCC3)nc(N3CCOCC3)n2)cc1	VDR inh inconclusive, PLK1 PBD inh 30µM
COc1cccc(/C=N/NC(=O)CCn2nnc3ccccc32)c1	PLK1 PBD inh 7.5µM
CCOC(=O)c1sc(N2C(=O)C(O)=C(C(=O)c3ccco3)C2c2ccc(C)o2)nc1C (stereo not given)	VDR inh inconclusive, 12-LOX inh inconclusive, Sfp inh 39.8µM, PLK1 PBD inh inconclusive
CC(=O)Nc1ccc(SC[C@H](Cc2ccccc2)N2CCN(CCc3ccccc3)CCC2=O)cc1	VDR inh inconclusive, 12-LOX inh inconclusive, PLK1 PBD inh 11.9µM
CCOC(=O)c1c(NC(=O)C2C3C=CC(C3)C2C(=O)O)sc2c1CCC(CC)C2 (stereo not given)	VDR inh inconclusive, PLK1 PBD inh 27µM
CC(C)N1CCC(Nc2nc(-c3cccs3)nc3ccccc23)CC1	none (no result: VDR inh, Sfp inh, PLK1 PBD inh)
Cn1ccnc1C(NC(=O)Cc1n[nH]c(=O)c2ccccc12)c1cccc(F)c1 (stereo not given)	none (no result: VDR inh, Sfp inh, PLK1 PBD inh)
CC1CCN(C(=O)CSc2nc(=O)n3cc(Cl)ccc3n2)CC1	none (no result: Sfp inh)
O=C1c2ccccc2C(=O)C1c1ccc(Br)cc1	none
COC(=O)C1=C(C(=O)OC)SC(=C(Cl)C(=S)Sc2ccccn2)S1	12-LOX inh 4.5µM (no result: VDR inh, Sfp inh, PLK1 PBD inh)
COc1ccc(N2CCN(CCC(=O)c3ccc4ccccc4c3)CC2)cc1	VDR inh 71µM, PLK1 PBD inh 6.7µM
COc1cccc(Cn2c(=O)c(-c3cccc(C#N)c3)nc3cnc(N4CCOCC4)nc32)c1	12-LOX inh inconclusive (no result: PLK1 PBD inh)
Cn1c(=O)oc2cc(S(=O)(=O)Nc3cccc(C(=O)O)c3)ccc21	12-LOX inh inconclusive
CCOC(=O)c1ccc(N2C(=O)C3CCCN3C2=S)cc1 (stereo not given)	12-LOX inh inconclusive, PLK1 PBD inh 12µM (no result: Sfp inh)
O=C1C(Nc2ccccc2)=C(N2CCCCC2)C(=O)c2ccccc21	VDR inh inconclusive, PLK1 PBD inh inconclusive
O=C(CN1CCCC1)Nc1ccccc1Sc1ccc(Cl)cc1	Sfp inh 79µM
CC(C)C(NC(=O)c1ccccc1F)C(=O)NCc1ccccc1 (stereo not given)	VDR inh inconclusive, PLK1 PBD inh 26.7µM
COc1ccc(Cn2c3c(c(=O)n2Cc2ccccc2)CCN(C(=O)Cc2cccc(F)c2)C3)cc1	none (no result: VDR inh, Sfp inh, PLK1 PBD inh)
O=c1oc2ccccc2nc1/C=C(O)/C=C/c1ccc(F)cc1	12-LOX inh inconclusive, Sfp inh 79.4µM
C#CCOCCOCCOCCNc1nc(N2CCN(C(=O)Cn3cc(CC(C)O)nn3)CC2)nc(N2CCN(C(=O)[C@H](CCCCN)n3cc(CCC(=O)O)nn3)CC2)n1 (stereo not given in full)	12-LOX inh 16µM
CC1CCN(C(=O)c2ccc([N+](=O)[O-])o2)CC1	none
CCc1cccc(-n2nnc(-c3nc(-c4ccc5c(c4)OCO5)no3)c2C)c1	none (no result: Sfp inh, PLK1 PBD inh)
CCC(CC)=NNc1cccc([N+](=O)[O-])c1	12-LOX inh inconclusive
COc1ccc(CN(C(=O)/C=C/C(=O)c2ccc(OC)cc2O)C(C(=O)NC2CCCCC2)c2ccncc2)cc1 (stereo not given)	none
C[C@@H](C(=O)NCc1ccccc1)[C@@H]1C[C@@]1(C)[C@@H](NC(=O)OCc1ccccc1)c1ccccc1	none
Cc1ccc(NC(=O)C2CC(=O)Nc3ncnn32)cc1Cl (stereo not given)	PLK1 PBD inh 26.7µM
Cc1ccc(C(=O)Nc2nc(-c3ccco3)c(-c3ccco3)s2)o1	VDR inh inconclusive, 12-LOX inh inconclusive (no result: Sfp inh)
Cc1ccc2c(c1)c1c(n2CC(O)CNC(CO)(CO)CO)CCCC1 (stereo not given)	none
CCOC(=O)COc1ccc2nsnc2c1	none
Cc1ccsc1/C=C/c1ccc2ccccc2n1	12-LOX inh inconclusive
COc1ccc(/C=C2/C(=O)N(c3nc4ccccc4s3)N=C2CSc2ccc(Cl)cc2)cc1	12-LOX inh 5µM, PLK1 PBD inh 8.4µM
COCCCn1c(C23CC4CC(CC(C4)C2)C3)n[nH]c1=S	12-LOX inh inconclusive, Sfp inh inconclusive
CN1CCN(C(=O)CCN2C(=O)/C(=C\c3ccc(Cl)cc3Cl)SC2=S)CC1	12-LOX inh inconclusive, PLK1 PBD inh 42µM
O=C(C1CCC(CNS(=O)(=O)c2cccc3nsnc23)CC1)N1CC=C(c2ccccc2)CC1 (stereo not given)	none
Cc1cccc(-c2n[nH]c(=S)n2/N=C/c2ccc(C)s2)c1	Sfp inh inconclusive
N#Cc1c(N)sc(=S)c2c1CCCCC2	VDR inh inconclusive, 12-LOX inh inconclusive, Sfp inh 5µM, PLK1 PBD inh 21µM
CCc1nnc(NS(=O)(=O)c2ccc(NC(=O)/C=C/C(=O)O)cc2)s1	Sfp inh 50µM
Nc1nc(NCc2c(F)cccc2Cl)nn1-c1ccccc1	12-LOX inh inconclusive, PLK1 PBD inh 27µM
O=C(NCCc1ccc(Cl)cc1)c1ccccn1	12-LOX inh 32µM (no result: VDR inh, Sfp inh, PLK1 PBD inh)
C=CCc1cccc(CNc2nc3ccccc3n2C)c1O	12-LOX inh 31.6µM
CC(=C/c1ccccc1)/C=N/n1c(-c2ccncc2)n[nH]c1=S	12-LOX inh 13µM
CCC1=C(C(=O)OC)C(c2cccc(F)c2)N2C(CC(=O)N3CCC(C)CC3)=CSC2=N1 (stereo not given)	none (no result: VDR inh, Sfp inh, PLK1 PBD inh)
Cc1sc(NC(=O)C2CCCC2)c(C#N)c1C	VDR inh inconclusive, 12-LOX inh inconclusive, Sfp inh inconclusive, PLK1 PBD inh 26.7µM
Cc1ccc(OCCNc2ccc(C(F)(F)F)cc2[N+](=O)[O-])cc1	12-LOX inh inconclusive
CC(=O)Nc1c(S(=O)(=O)c2ccccc2)c2nc3ccccc3nc2n1Cc1ccccc1	none
CCc1nnc(NS(=O)(=O)c2ccc(NC(=S)NC(=O)/C=C/c3ccc(OC)cc3)cc2)s1	Sfp inh 79µM, PLK1 PBD inh 27µM
CC(C)CN(CC(C)C)S(=O)(=O)N1CCC(C(=O)NCc2cccnc2)CC1	PLK1 PBD inh 26.7µM
O=C(CC(NC(=O)C(F)(F)F)c1ccccc1)Nc1nnc(CCc2ccccc2)s1 (stereo not given)	Sfp inh 18µM, PLK1 PBD inh inconclusive
Cc1[nH]c(=S)c(C#N)c(-c2ccco2)c1C(=O)N(C)C	12-LOX inh inconclusive, Sfp inh 10µM
CN(CCNC(=O)c1cc2c(=O)n(C)c3ccccc3c2n1C)Cc1ccccc1	none
COc1cc(C(=O)Nc2cccc(OCc3cc(=O)n4c(C)csc4n3)c2)cc(OC)c1OC	none (no result: Sfp inh, PLK1 PBD inh)
CC1(C(=O)NS(=O)(=O)c2ccc3c(c2)CCO3)CCN1C(=O)CCC1CCCC1 (stereo not given)	12-LOX inh inconclusive (no result: VDR inh, Sfp inh)
CCN(Cc1ccccc1)C(=O)COC(=O)c1cc(=O)[nH]c2ccccc12	none
CN(C)S(=O)(=O)N1CCC(N2CCN(Cc3ccc(F)cc3)C(=O)C2=O)CC1	none (no result: Sfp inh, PLK1 PBD inh)
CC(=O)O[C@H]1C(=O)[C@@]2(C)C([C@H](OC(=O)c3ccccc3)[C@]3(O)C[C@H](OC(=O)[C@H](O)[C@@H](NC(=O)c4ccccc4)c4ccccc4)C(C)=C1C3(C)C)[C@]1(OC(C)=O)CO[C@@H]1C[C@@H]2O (stereo not given in full)	Sfp inh 44.7µM (no result: PLK1 PBD inh)
COc1cc(-c2noc(-c3ccc(Br)cc3)n2)cc(OC)c1OC	none (no result: VDR inh, Sfp inh, PLK1 PBD inh)
